This passage reports outcome and AC50 results from PubChem BioAssay (EPA / NIEHS).

“And” between values parts separate entries of the source, which are not always exact repeats. Identical values can stand only once. Some compounds were tested as several samples or in several runs, with calls that do not always agree. The source made the active and inactive calls. The calls were made as follows: active = hit-call score of the fitted dose curve at least 0.9, where 1 is the maximum; inactive = score below 0.9.

Experiment [1] concerns the target CCAAT/enhancer-binding protein beta (Homo sapiens) (UniProt P17676). The experiment is described as follows: ATG_C_EBP_CIS: Attagene CIS-FACTORIAL HepG2 Assay for human CCAAT/Enhancer Binding Protein (C/EBP) beta (AID 2282927). Particulars: HepG2 Attagene cis-factorial transcription factor reporter; actives raise or lower the signal. Put shortly: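 Transiently transfected HepG2 (MRTU library, endogenous TF-driven promoters); 24 h dosing; total RNA → oligo(dT) RT → PCR → 6-FAM primer extension → HpaI digest → CE; fit bidirectionally vs DMSO.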

A short description of experiment [2]: ATG_CMV_CIS: Attagene CIS-FACTORIAL HepG2 Assay for human CMV (Internal Marker) (AID 2282928).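 Also: endpoint acts as a background internal control marker rather than a target.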 Particulars: HepG2 CMV promoter reporter, transcription factor profiling; actives raise or lower the signal. Put shortly:
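Fluorescence intensity of RT-PCR-derived reporter fragments, resolved by capillary electrophoresis, gives the signal. HepG2 liver cells bearing transfected cis-element reporters were treated 24 h; activity in either direction was fit relative to DMSO-treated controls.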

The nature of experiment [3]: ATG_DR4_LXR_CIS: Attagene CIS-FACTORIAL HepG2 Assay for human Liver X Receptor (LXR), DR4 submotif (AID 2282929). Particulars: HepG2 Attagene DR4 cis-reporter, mRNA transcription; actives raise or lower the signal. An outline of the steps: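 HepG2, transient MRTU transfection, cis-element (DR4) promoter; 24 h compound exposure; total RNA → oligo(dT) RT → PCR → 6-FAM primer extension → HpaI cut → CE. Gain/loss vs DMSO, bidirectional fit.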

Experiment [4] deals with Aryl hydrocarbon receptor (Homo sapiens) (UniProt P35869). Briefly: ATG_Ahr_CIS: Attagene CIS-FACTORIAL HepG2 Assay for human Aryl Hydrocarbon Receptor (Ahr) (AID 2282930). Particulars: HepG2 AhR cis-factorial reporter transcription; actives raise or lower the signal. An outline of the steps:
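Read-out: reporter mRNA quantified by RT-PCR with fluorescent primer extension and capillary electrophoresis. Human HepG2 liver cells carried transfected cis-promoter reporter units and were exposed to chemical for 24 h; gain or loss fitted relative to DMSO.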

Experiment [5] can be described thus: ATG_AP_1_CIS: Attagene CIS-FACTORIAL HepG2 Assay for human Activator Protein 1 (AP-1) (AID 2282931). Particulars: HepG2 Attagene cis-factorial AP-1 reporter mRNA; actives raise or lower the signal. Put shortly:
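Transient MRTU transfection of HepG2 → 24 h chemical treatment → RNA isolation, RT-PCR, 6-FAM labelling, HpaI digest → capillary electrophoresis. Fit: bidirectional, DMSO negative control.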

Experiment [6] can be described thus: ATG_BRE_CIS: Attagene CIS-FACTORIAL HepG2 Assay for human Bone Morphogenetic Protein (BMP) Response Element (BRE) (AID 2282933). Particulars: HepG2 BMP response element reporter, Attagene transcription factor profiling; actives raise or lower the signal. Put shortly: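 Endogenous transcription factor activity read in transiently transfected HepG2 cells after 24 h chemical exposure. Bidirectional curve fitting against DMSO; readout is reporter transcript level by RT-PCR with capillary electrophoresis of labelled products.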

For experiment [7], the target named is Retinoic acid receptor alpha (Homo sapiens) (UniProt P10276). Briefly: ATG_DR5_RAR_CIS: Attagene CIS-FACTORIAL HepG2 Assay for human Retinoic Acid Receptor Alpha (RARE), DR5 submotif (AID 2282934). Particulars: HepG2 Attagene cis-factorial RARE DR5 reporter, mRNA; actives raise or lower the signal. Put shortly:
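Read-out: DR5-driven reporter transcript measured by RT-PCR, 6-FAM primer extension, HpaI digest and capillary electrophoresis. Human HepG2 liver cells carry transiently transfected cis-element reporter constructs; dosing lasts 24 h. Gain or loss of signal fitted against DMSO baseline.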

Experiment [8] has as its target Transcription factor E2F1 (Homo sapiens) (UniProt Q01094). The experiment is described as follows: ATG_E2F_CIS: Attagene CIS-FACTORIAL HepG2 Assay for human E2F Transcription Factor 1 (AID 2282935). Particulars: HepG2 Attagene cis-reporter, E2F reporter RNA transcripts; actives raise or lower the signal. An outline of the steps:
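Transient MRTU transfection of HepG2; 24 h compound exposure; RNA → oligo(dT) RT → PCR → FAM label → HpaI cut → CE fluorescence. Gain/loss of signal fit against DMSO.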

Experiment [9] in a line: ATG_E_Box_CIS: Attagene CIS-FACTORIAL HepG2 Assay for human Enhancer Box (E-box) (AID 2282936). Particulars: HepG2 E-box cis-reporter transcription, actives raise or lower the signal. An outline of the steps: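 Transiently transfected HepG2, endogenous TF-driven reporters, 24 h dosing. Readout: RT-PCR plus capillary electrophoresis of fluorescent reporter fragments. Gain or loss of signal fitted bidirectionally against DMSO baseline.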

A short description of experiment [10]: ATG_M_61_CIS: Attagene CIS-FACTORIAL HepG2 Assay for M61 Transcription Factor (Internal Marker) (AID 2282937). Particulars: HepG2 Attagene CIS-FACTORIAL M61 internal marker reporter; actives raise or lower the signal. An outline of the steps:
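Human liver HepG2, transient MRTU transfection (cis promoter elements), 24 h compound. Total RNA → oligo(dT) RT → PCR → FAM label → HpaI → CE. Internal background marker; bidirectional fitting, DMSO = baseline.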

A short description of experiment [11]: ATG_EGR_CIS: Attagene CIS-FACTORIAL HepG2 Assay for human Early Growth Response 1 (EGR1) (AID 2282938). Particulars: HepG2 Attagene CIS-FACTORIAL EGR reporter mRNA; actives raise or lower the signal. Put shortly: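 Transient transfection of human HepG2 with multiple cis-regulated reporter units, chemical exposure 24 h, total RNA isolated. Reverse transcription, PCR, fluorescent labelling and capillary electrophoresis quantify reporter transcripts; activity fitted bidirectionally against DMSO.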

Experiment [12] can be described thus: ATG_M_19_CIS: Attagene CIS-FACTORIAL HepG2 Assay for M19 Transcription Factor (Internal Marker) (AID 2282939). Particulars: HepG2 Attagene CIS-FACTORIAL M19 internal marker reporter; actives raise or lower the signal. An outline of the steps:
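Internal marker readout, fitted in both directions against DMSO, from HepG2 cells carrying transfected cis-element reporter constructs; RT-PCR and capillary electrophoresis of reporter mRNA after 24 h exposure.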

A short description of experiment [13]: ATG_ERE_CIS: Attagene CIS-FACTORIAL HepG2 Assay for Estrogen Response Element (ERE) (AID 2282940). Particulars: HepG2 ERE cis-reporter, Attagene RNA transcript; actives raise or lower the signal. An outline of the steps: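 After 24 h compound treatment, RNA from transfected HepG2 cells was reverse-transcribed, reporter cDNA PCR-amplified, FAM-labelled, HpaI-cut and resolved by capillary electrophoresis. ERE-driven cis reporter transcripts reflect endogenous factors; gain or loss scored against DMSO.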

Experiment [14] in a line: ATG_Ets_CIS: Attagene CIS-FACTORIAL HepG2 Assay for human Erythroblast Transformation Specific (ETS) (AID 2282941). Particulars: HepG2 ETS cis-reporter transcription, actives raise or lower the signal. Put shortly: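 Multiplexed reporter transcript profiling: HepG2, 24 h treatment, total RNA to cDNA, PCR, 6-FAM labelling, HpaI cut, capillary electrophoresis. Gain- or loss-of-signal fitted against DMSO.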

The target in experiment [15] is Hepatocyte nuclear factor 3-beta (Homo sapiens) (UniProt Q9Y261). The experiment is described as follows: ATG_FoxA2_CIS: Attagene CIS-FACTORIAL HepG2 Assay for human Forkhead box A2 (FOXA2) (AID 2282942). Particulars: HepG2 cis-reporter transcription factor activity, 24 h; actives raise or lower the signal. Put shortly: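 Transient MRTU transfection of HepG2 liver cells; 24 h treatment; total RNA → oligo(dT) RT → PCR → FAM primer extension → HpaI cut → CE. Bidirectional fit vs DMSO.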
Hepatocyte nuclear factor 3-beta (Homo sapiens), sequence (Q9Y261 whole entry, looked up): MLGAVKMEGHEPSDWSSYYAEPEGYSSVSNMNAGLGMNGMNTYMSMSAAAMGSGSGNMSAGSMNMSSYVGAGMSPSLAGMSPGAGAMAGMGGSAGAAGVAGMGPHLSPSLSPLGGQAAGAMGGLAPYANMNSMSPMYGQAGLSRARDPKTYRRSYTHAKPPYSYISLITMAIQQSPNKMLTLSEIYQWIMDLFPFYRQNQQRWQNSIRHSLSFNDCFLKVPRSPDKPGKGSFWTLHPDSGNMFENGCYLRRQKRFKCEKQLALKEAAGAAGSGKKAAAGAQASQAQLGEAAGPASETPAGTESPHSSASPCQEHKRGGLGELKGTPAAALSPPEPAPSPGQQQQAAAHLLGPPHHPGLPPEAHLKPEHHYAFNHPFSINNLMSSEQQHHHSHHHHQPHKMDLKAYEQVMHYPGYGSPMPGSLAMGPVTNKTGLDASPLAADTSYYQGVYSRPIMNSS

Experiment [16] can be described thus: ATG_FoxO_CIS: Attagene CIS-FACTORIAL HepG2 Assay for human Forkhead box O (FoxO) (AID 2282943). Particulars: HepG2 Attagene cis-reporter, FoxO element, mRNA; actives raise or lower the signal. Put shortly: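 Read-out: fluorescence of 6-FAM-labelled reporter cDNA fragments resolved by capillary electrophoresis. Transiently transfected HepG2 cells were dosed for 24 h; activity fitted in both directions relative to DMSO controls.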

A short description of experiment [17]: ATG_GATA_CIS: Attagene CIS-FACTORIAL HepG2 Assay for human GATA Binding Protein (AID 2282944). Particulars: HepG2 GATA cis-element reporter, Attagene multiplex mRNA; actives raise or lower the signal. Put shortly:
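Reporter transcripts from a GATA cis-regulated unit, among multiplexed reporters in transfected HepG2 cells, were measured by RT-PCR with capillary electrophoresis after 24 h dosing. Induction or loss scored relative to DMSO.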

Experiment [18] is described as follows: ATG_GLI_CIS: Attagene CIS-FACTORIAL HepG2 Assay for human Zinc Finger Protein GLI1 (AID 2282945). Particulars: HepG2, Attagene cis-factorial reporter mRNA, GLI element; actives raise or lower the signal. An outline of the steps: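 Transiently transfected HepG2 cells report endogenous transcription factor activity via cis-element-driven reporter units. After 24 h compound exposure, reporter mRNA was measured by RT-PCR with capillary electrophoresis; bidirectional fitting against DMSO baseline.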

Experiment [19] in a line: ATG_AP_2_CIS: Attagene CIS-FACTORIAL HepG2 Assay for human Activator Protein 2 (AP-2) (AID 2282932). Particulars: HepG2 AP-2 cis-reporter, Attagene transcription factor profiling; actives raise or lower the signal. Put shortly: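 Read-out: fluorescent reporter mRNA via RT-PCR and capillary electrophoresis, 24 h post-dose in transiently transfected HepG2. Endogenous factors drive cis-promoter reporters; gain or loss of signal fitted bidirectionally against DMSO.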

The target of experiment [20] is Bile acid receptor (Homo sapiens) (UniProt Q96RI1). The experiment is described as follows: ATG_IR1_CIS: Attagene CIS-FACTORIAL HepG2 Assay for human Nuclear Receptor Subfamily 1 Group H Member 4 (NR1H4), IR1 submotif (AID 2282946). Particulars: IR1 reporter transcription, actives raise or lower the signal. An outline of the steps: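 Fluorescence of capillary-separated, HpaI-digested RT-PCR reporter products gave IR1-element mRNA induction in HepG2 cells 24 h after dosing. Endogenous transcription factors drove the cis-regulated reporters; activity was fitted bidirectionally against DMSO.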
Bile acid receptor (Homo sapiens), sequence (Q96RI1 whole entry, looked up): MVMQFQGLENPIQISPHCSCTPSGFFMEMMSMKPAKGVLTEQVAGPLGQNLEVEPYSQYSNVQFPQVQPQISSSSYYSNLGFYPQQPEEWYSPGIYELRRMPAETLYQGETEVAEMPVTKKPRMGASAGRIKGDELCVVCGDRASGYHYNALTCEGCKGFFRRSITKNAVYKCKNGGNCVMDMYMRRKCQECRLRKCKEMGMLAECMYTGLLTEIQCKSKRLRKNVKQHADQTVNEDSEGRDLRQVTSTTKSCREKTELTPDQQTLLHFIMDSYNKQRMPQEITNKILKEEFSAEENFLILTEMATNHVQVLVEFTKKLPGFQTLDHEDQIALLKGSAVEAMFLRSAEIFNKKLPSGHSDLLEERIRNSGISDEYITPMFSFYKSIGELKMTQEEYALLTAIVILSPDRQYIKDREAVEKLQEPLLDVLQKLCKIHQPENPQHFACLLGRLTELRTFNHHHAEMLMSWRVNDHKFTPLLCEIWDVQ

Transcription factor E2F1 (Homo sapiens), sequence (Q01094 whole entry, looked up): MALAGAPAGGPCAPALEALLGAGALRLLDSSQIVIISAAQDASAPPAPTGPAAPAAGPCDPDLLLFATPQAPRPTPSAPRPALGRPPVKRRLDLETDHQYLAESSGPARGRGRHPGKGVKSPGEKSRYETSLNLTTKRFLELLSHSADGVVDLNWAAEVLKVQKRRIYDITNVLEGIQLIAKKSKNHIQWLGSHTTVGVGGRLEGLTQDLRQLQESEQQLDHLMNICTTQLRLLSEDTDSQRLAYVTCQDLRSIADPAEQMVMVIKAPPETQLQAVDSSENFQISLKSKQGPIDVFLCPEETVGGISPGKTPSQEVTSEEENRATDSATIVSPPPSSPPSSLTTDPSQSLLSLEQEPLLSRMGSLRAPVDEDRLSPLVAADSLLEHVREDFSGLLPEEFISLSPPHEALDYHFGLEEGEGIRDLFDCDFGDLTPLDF
CCAAT/enhancer-binding protein beta (Homo sapiens), sequence (P17676 whole entry, looked up): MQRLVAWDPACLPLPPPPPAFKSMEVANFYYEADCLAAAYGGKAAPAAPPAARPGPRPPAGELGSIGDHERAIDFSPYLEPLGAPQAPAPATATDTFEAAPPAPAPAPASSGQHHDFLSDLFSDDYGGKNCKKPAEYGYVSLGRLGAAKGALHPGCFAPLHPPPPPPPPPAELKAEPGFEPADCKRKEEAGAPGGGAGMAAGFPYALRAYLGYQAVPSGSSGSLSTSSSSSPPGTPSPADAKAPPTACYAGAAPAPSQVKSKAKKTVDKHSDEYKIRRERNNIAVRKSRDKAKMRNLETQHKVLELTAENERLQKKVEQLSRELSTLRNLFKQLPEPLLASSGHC
Retinoic acid receptor alpha (Homo sapiens), sequence (P10276 whole entry, looked up): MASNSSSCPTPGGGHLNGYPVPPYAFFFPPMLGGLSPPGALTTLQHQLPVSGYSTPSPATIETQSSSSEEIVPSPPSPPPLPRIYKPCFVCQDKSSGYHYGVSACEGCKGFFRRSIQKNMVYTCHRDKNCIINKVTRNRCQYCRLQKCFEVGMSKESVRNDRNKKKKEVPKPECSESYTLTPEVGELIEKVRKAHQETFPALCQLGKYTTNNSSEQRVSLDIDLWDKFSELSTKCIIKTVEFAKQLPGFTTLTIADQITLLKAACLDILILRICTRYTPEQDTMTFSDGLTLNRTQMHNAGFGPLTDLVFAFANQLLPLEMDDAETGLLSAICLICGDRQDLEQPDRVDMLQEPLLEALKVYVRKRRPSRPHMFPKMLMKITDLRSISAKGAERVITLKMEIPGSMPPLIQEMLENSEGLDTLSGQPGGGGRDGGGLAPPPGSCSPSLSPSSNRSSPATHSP
Aryl hydrocarbon receptor (Homo sapiens), sequence (P35869 whole entry, looked up): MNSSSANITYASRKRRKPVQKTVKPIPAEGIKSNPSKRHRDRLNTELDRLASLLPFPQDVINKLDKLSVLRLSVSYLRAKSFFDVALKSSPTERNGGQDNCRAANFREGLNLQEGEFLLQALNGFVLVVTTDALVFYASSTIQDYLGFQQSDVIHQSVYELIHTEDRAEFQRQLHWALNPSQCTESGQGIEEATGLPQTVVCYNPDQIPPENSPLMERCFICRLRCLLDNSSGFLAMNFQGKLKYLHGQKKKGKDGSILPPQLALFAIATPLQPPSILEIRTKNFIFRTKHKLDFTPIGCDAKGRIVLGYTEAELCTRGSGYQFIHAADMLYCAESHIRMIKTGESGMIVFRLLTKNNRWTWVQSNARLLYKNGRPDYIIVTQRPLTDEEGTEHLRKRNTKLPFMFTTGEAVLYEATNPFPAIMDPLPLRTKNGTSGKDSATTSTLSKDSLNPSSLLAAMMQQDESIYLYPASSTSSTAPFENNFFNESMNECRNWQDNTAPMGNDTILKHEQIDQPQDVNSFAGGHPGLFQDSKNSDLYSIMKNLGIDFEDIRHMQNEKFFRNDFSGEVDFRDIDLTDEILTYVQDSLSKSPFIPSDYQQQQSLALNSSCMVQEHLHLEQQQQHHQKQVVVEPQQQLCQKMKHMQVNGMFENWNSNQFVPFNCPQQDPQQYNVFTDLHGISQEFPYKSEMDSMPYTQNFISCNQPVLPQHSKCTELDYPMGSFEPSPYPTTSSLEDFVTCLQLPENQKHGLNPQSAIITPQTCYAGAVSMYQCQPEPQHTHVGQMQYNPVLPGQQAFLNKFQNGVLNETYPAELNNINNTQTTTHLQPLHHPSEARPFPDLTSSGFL

For `CCOC(=O)COc1cc(-n2ncc(C(F)(F)F)c(C)c2=O)c(F)cc1Cl`, the result in experiment [1], in experiment [2], in [3], in [4], in experiment [5] and in experiment [6] was inactive. In addition, the call in experiment [7], in [8], in experiment [9], in experiment [10], in experiment [11] and in experiment [12] was inactive. The call in [13], in [14], in experiment [15], in experiment [16], in experiment [17] and in [18] was inactive.

`S=C(S)NCCNC(=S)S.[Mn+2].[S-]C([S-])=NCCN=C([S-])[S-].[Zn+2]`: the outcome in experiment [1], in experiment [2], in experiment [3], in experiment [5], in [19] and in experiment [6] was inactive. Besides, the result in [8], in [9], in [10], in [11], in experiment [12] and in [14] was inactive. Besides, the outcome in experiment [15], in experiment [16], in [17] and in experiment [18] was inactive. Further, the AC50 – broadly, the concentration at which the activity in the assay is half-maximal – in experiment [2] is 231 nM (active) and 1.21 µM (active) and 343 nM (active); in experiment [3], 8.2 µM (active) and 50 µM (active) and 67.7 µM (active); in experiment [5] it was 20.7 µM (active) [middle of 4 runs]; in experiment [19], 4.93 µM (active); in experiment [11], 16.2 µM (active) and 16.5 µM (active) and 3.53 µM (active).

Regarding `CCCCOC(=O)C(C)Oc1ccc(Oc2ccc(C(F)(F)F)cn2)cc1` (centres undefined), the result in experiment [1], in experiment [2], in [3], in [4], in [5] and in [19] was inactive. The compound was classed as inactive in [6], in [7], in experiment [8], in [9], in experiment [10] and in experiment [11]. Besides, the outcome in [12], in [13], in experiment [14], in experiment [15], in experiment [16] and in [17] was inactive. Also, the compound was classed as inactive in experiment [18] and in experiment [20].
